In the supplement of paper PMC13380429:

Key:
[1] = system: Vero E6 infected with SARS-CoV-2; assay: morphology score (similarity to uninfected cells); higher = more like uninfected cells; conditions: 24 h
[2] = system: Vero E6 infected with SARS-CoV-2; assay: SARS-CoV-2 infection rate relative to infected DMSO; higher = more infection, active = 60 or less; conditions: 24 h

Structure (SMILES) | morphology score [1] | SARS-CoV-2 infection rate [2]
Cc1ccccc1NC(=O)Nc1ccc(CC(=O)N(C)[C@@H](CC(C)C)C(=O)NCC[C@H](NC(=O)[C@@H]2CCCN2S(=O)(=O)c2cc(Cl)cc(Cl)c2)C(=O)O)cc1 (10 µM) | 0.157 | 91% (inactive)
O=C1Cc2c([nH]c3ccc(Br)cc23)-c2ccccc2N1 [kenpaullone] (10 µM) | 0.533 | 69.5% (inactive)
C[C@]12C=CC(=O)N[C@@H]1CC[C@@H]1[C@@H]2CC[C@]2(C)[C@@H](C(=O)Nc3cc(C(F)(F)F)ccc3C(F)(F)F)CC[C@@H]12 [dutasteride] (10 µM) | 0.111 | 111% (inactive)
C[N+]12CCCCC1CCC(=C(c1cccs1)c1cccs1)C2 (stereo unspecified) [tiquizium] (10 µM) | 0.138 | 93.5% (inactive)
COc1cccc([C@H](O)C2CCN(CCc3ccc(F)cc3)CC2)c1OC [volinanserin] (10 µM) | -0.147 | 110% (inactive)
CCNC(=O)c1n[nH]c(-c2cc(Cl)c(O)cc2O)c1-c1ccc(OC)cc1 (10 µM) | 0.0403 | 104% (inactive)
O=[N+]([O-])c1ccc(O)c([N+](=O)[O-])c1 [2,4-dinitrophenol] (10 µM) | 0.0596 | 97.5% (inactive)
COc1ccc(Cl)cc1C(=O)NCCc1ccc(C(=O)O)cc1 [meglitinide] (10 µM) | 0.13 | 102% (inactive)
Cn1cc(C(=O)c2cccc3ccccc23)cc1C(=O)O [napirimus] (10 µM) | 0.122 | 107% (inactive)
CCC1NC(=O)c2cc(S(N)(=O)=O)c(Cl)cc2N1 (stereo unspecified) [quinethazone] (10 µM) | 0.339 | 88% (inactive)
O=C(O)CCN(O)C(=O)CCCCCCCCC1CC1 (10 µM) | 0.0952 | 102% (inactive)
O=C1C[C@@H](c2ccc(O)cc2)Oc2cc(O)cc(O)c21 [naringenin] (10 µM) | 0.0218 | 98.5% (inactive)
Nc1c(S(=O)(=O)O)cc(Nc2cccc3ccccc23)c2c1C(=O)c1ccccc1C2=O (10 µM) | 0.145 | 112% (inactive)
O=C1OC(c2ccc(O)cc2)(c2ccc(O)cc2)c2ccccc21 [phenolphthalein] (10 µM) | 0.0414 | 110% (inactive)
c1ccc2c(-c3cnn4cc(-c5ccc(N6CCNCC6)cc5)cnc34)ccnc2c1 (10 µM) | -0.0877 | 108% (inactive)
Cc1c(N2C(=O)[C@@H]3[C@H](O)CCN3C2=O)ccc(C#N)c1Cl (10 µM) | 0.189 | 91.5% (inactive)
Cc1cc(N2CCN([C@@H]3CN[C@H](C(=O)N4CCSC4)C3)CC2)n(-c2ccccc2)n1 [teneligliptin] (10 µM) | 0.062 | 112% (inactive)
CC(C)=CCC/C(C)=C/CC/C(C)=C/CSc1ccccc1C(N)=O [farnesyl-thiosalicylic-acid-amide] (10 µM) | 0.012 | 110% (inactive)
CCCCC[C@H](O)/C=C/[C@H]1[C@H](O)CC(=O)[C@@H]1CCCCCCC(=O)O [alprostadil] (10 µM) | 0.11 | 90.5% (inactive)
CCC1(CC)C(=O)NC(=O)N(C)C1=O [metharbital] (10 µM) | 0.221 | 91.5% (inactive)
COc1cc2ncc(-c3ccccc3)nc2cc1OC [tyrphostin-AG-1296] (10 µM) | 0.195 | 108% (inactive)
O=C(O)/C=C/c1ccc(Cn2ccnc2)cc1 [ozagrel] (10 µM) | 0.12 | 92% (inactive)
COc1cc(N2CCC(N3CCN(C)CC3)CC2)ccc1Nc1ncc(Cl)c(Nc2ccccc2S(=O)(=O)C(C)C)n1 (0.833333 µM) | 0.115 | 102% (inactive)
CC(=O)N[C@H]1[C@H]([C@H](O)[C@H](O)CO)OC(O)(C(=O)O)C[C@@H]1O (mixture of isomers) [aceneuramic-acid] (10 µM) | 0.0132 | 104% (inactive)
O=P(O)(O)CN(CCN(CP(=O)(O)O)CP(=O)(O)O)CP(=O)(O)O (10 µM) | 0.137 | 104% (inactive)
OC[C@H]1O[C@@H](Oc2cc(O)cc(/C=C/c3ccc(O)cc3)c2)[C@H](O)[C@@H](O)[C@@H]1O [polydatin] (10 µM) | 0.0104 | 104% (inactive)
C[C@@H]1c2ccccc2CN1CC1=NCCN1 (racemic) (10 µM) | 0.0304 | 92.5% (inactive)
c1ccc2sc(SNC3CCCCC3)nc2c1 [N-cyclohexyl-2-benzothiazolesulfenamide] (10 µM) | -0.00896 | 106% (inactive)
